The nature of assay [1]: Nuclear factor erythroid 2-related factor 2/antioxidant responsive element (Nrf2/ARE) small molecule agonists: qHTS cell viability counter screen in human keratinocytes (AID 1919968; active = well fitted curve in the direction sought with a large enough effect in the repeat runs; an effect the other way counts as inactive or inconclusive; also: nearly all actives have a fitted effect of over 55% in size). Put shortly: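 Viability counter-screen: KeratinoSens reporter cells, DMSO-delivered compounds, 23 h at 37 C, CellTiter-Fluor fluorescence.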
A short description of assay [2]: Nuclear factor erythroid 2-related factor 2/antioxidant responsive element (Nrf2/ARE) small molecule agonists: luciferase reporter gene qHTS assay in human keratinocytes (AID 1919969). Also: nearly all actives have a fitted effect of over 35% in size. Also: potency is read from the fitted curve at half-maximal effect.
Assay [3] deals with Gonadotropin-releasing hormone receptor (Homo sapiens) (UniProt P30968). Nature of the assay: Human gonadotropin-releasing hormone receptor (GnRHR) small molecule agonists, calcium flux assay in GnRHR-HEK293 cells (AID 1920063). Also: nearly all actives have a fitted effect of over 35% in size. In a few lines: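 Tox21-format agonist screen using human GnRHR-expressing HEK293 cells and a fluorescent calcium dye; kinetic 3-min fluorescence reading after compound addition, 15-point concentration series run in triplicate.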
A general note: Calcium assays in cells follow changes in intracellular calcium, usually with a dye or a luminescent sensor.

The target of assay [4] is KiSS-1 receptor (Homo sapiens) (UniProt Q969F8). Nature of the assay: Human kisspeptin (KISS1R) small molecule agonists, calcium flux assay in KISS1R-HEK293 cells (AID 1920064; active = well fitted curve in the direction sought with a large enough effect in the repeat runs; an effect the other way counts as inactive or inconclusive). Put shortly:
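Intracellular calcium mobilization in KISS1R-HEK293 cells was recorded by fluorescence (Ex/Em 480/540) for 3 min following compound addition to cells pre-loaded 1 h with calcium dye.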

The nature of assay [5]: G protein-coupled receptor (GPCR) small molecule agonists, calcium flux assay: HEK293 wild type cell line counter screen (AID 1920065). Put shortly: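 In this agonist-mode screen, ATP is the positive control and DMSO the vehicle. Cells grow 18 h before a 1 h dye incubation at 37 C; signal is taken at Ex/Em 480/540 over 3 min.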
Assay [6] is described as follows: p53 small molecule agonists, cell-based qHTS assay with human liver microsomes (AID 1963577). Put shortly:
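Cells carrying a p53-responsive bla reporter were rested 5 h (37 C, 5% CO2) before compound transfer. Human liver microsomes plus NADPH, 0.5 mg/mL final apiece, supplied metabolism during the 16 h 37 C exposure.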
Background: Quantitative high-throughput screening tests each substance at several concentrations.

A short description of assay [7]: p53 small molecule agonists, cell-based qHTS assay with rat liver microsomes (AID 1963578). In a few lines:
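Fluorescence from a beta-lactamase reporter under a p53 response element was measured after cells had been incubated 16 h at 37 C with test compound and rat liver microsomes plus NADPH (0.5 mg/mL final each).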

Assay [8] can be described thus: p53 small molecule agonists, cell-based qHTS assay with human liver microsomes: qHTS cell viability counter screen (AID 1963579). Also: nearly all actives have a fitted effect of over 45% in size. In a few lines:
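Seed p53RE-bla cells at 4,000 per well; incubate 5 h at 37 C; add compound, human liver microsomes and NADPH; incubate 16 h at 37 C; add CellTiter-Glo; after 30 min at room temperature, read luminescence.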

A short description of assay [9]: p53 small molecule agonists, cell-based qHTS assay with rat liver microsomes: qHTS cell viability counter screen (AID 1963580). Also: nearly all actives have a fitted effect of over 45% in size. In a few lines: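 p53RE-bla HCT-116 cells were exposed 16 h at 37 C to compounds with rat liver microsomes (0.5 mg/mL) and NADPH (0.5 mg/mL). Viability was measured in the same wells as ATP content by CellTiter-Glo luminescence.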
The nature of assay [10]: p53 small molecule agonists, cell-based qHTS assay: qHTS cell viability counter screen (AID 1963581). Also: nearly all actives have a fitted effect of over 45% in size. In a few lines: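 Compounds are pinned onto HCT-116 p53RE-bla cells and left 16 h at 37 C. Following the reporter FRET read, ATP is quantified by CellTiter-Glo luminescence after 30 min at room temperature.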
The nature of assay [11]: p53 small molecule agonists, cell-based qHTS assay (AID 1963582; active = well fitted activation curve with a large enough effect in the signal ratio in the repeat runs, not every such curve was filed as active; the % refers to the signal ratio). Put shortly:
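Agonist activity was scored from beta-lactamase FRET fluorescence in p53RE-bla cells treated 16 h at 37 C with compounds in DMSO, substrate incubation being 2 h at room temperature.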

Assay [12] addresses Muscarinic acetylcholine receptor M1 (Homo sapiens) (UniProt P11229). The experiment in a line: Cholinergic receptor muscarinic 1 (CHRM1) small molecule antagonists, cell-based qHTS assay (AID 1963588). Also: nearly all actives have a fitted effect of over 40% in size. Put shortly: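 CHRM1-CHO calcium-flux assay, antagonist mode. Cells were seeded 18 h, dye-loaded 1 h at 37 C and given compound for 5 min at RT, then acetylcholine was added at 50nM. FDSS fluorescence was read 3 min; 15 concentrations, three runs.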

For assay [13] the target is unchanged. Nature of the assay: Cholinergic receptor muscarinic 1 (CHRM1) small molecule agonists, cell-based qHTS assay (AID 1963589). Also: nearly all actives have a fitted effect of over 35% in size. Put shortly: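 Stable CHRM1-CHO cells (human receptor) were incubated 18 h, dye-loaded for 1 h at 37 C and exposed to test compounds for agonist activity, with calcium-dependent fluorescence followed kinetically.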
Assay [14] in a line: cAMP Responsive Elements (CRE) small molecule agonists, cell-based qHTS assay (AID 1963590). In a few lines: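 FRET-based beta-lactamase readout (LiveBLAzer B/G, 2 h RT) quantified CRE activation in HEK 293T CRE-bla cells after 3 h treatment with DMSO-dissolved compounds.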
The nature of assay [15]: cAMP Responsive Elements (CRE) small molecule antagonists, cell-based qHTS assay (AID 1963591; active = well fitted inhibition curve with a large enough effect in the signal ratio in the repeat runs, not every such curve was filed as active; the % refers to the signal ratio). In a few lines: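 qHTS in CRE-bla HEK 293T cells: compound in DMSO, then 0.25 uM NKH477 (final), 3 h at 37 °C/5% CO2; beta-lactamase FRET read-out after 2 h substrate incubation.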
Assay [16] concerns the target D(2) dopamine receptor (Homo sapiens) (UniProt P14416). Nature of the assay: Dopamine D2 receptor (DRD2) small molecule agonists, cell-based qHTS assay (AID 1963594). Also: nearly all actives have a fitted effect of over 35% in size. In a few lines:
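HEK293 cells stably expressing human DRD2, pre-treated with PDE inhibitor Ro20-1724 (0.1 mM final) and compound 10 min at room temperature, then stimulated with NKH477 (200nM […]) for 30 min. cAMP read by HTRF (665/620 nm).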

Assay [17] has the same target. The experiment in a line: Dopamine D2 receptor (DRD2) small molecule antagonists, cell-based qHTS assay (AID 1963595; active = well fitted inhibition curve with a large enough effect in the signal ratio in the repeat runs, with a control signal flat; the % refers to the signal ratio). In a few lines:
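Stable D2 receptor HEK293 line, 24 h after seeding. Compound preincubated 10 min, then quinpirole (12 nM) with forskolin analogue NKH477 (200 nM), 30 min, room temperature. Detection by time-resolved FRET of cAMP.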

Assay [18] concerns the target Beta-2 adrenergic receptor (Homo sapiens) (UniProt P07550). Nature of the assay: Adrenergic beta2 receptor (ADRB2) small molecule antagonists, cell-based qHTS assay (AID 1963592). Also: series mostly up to about 92 µM; nearly all actives have a fitted effect of over 50% in size. In a few lines:
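Cells (CHO, stable ADRB2 overexpression) incubated 18-20hr at 37C; compounds added from DMSO; agonist mix (1nM isoproterenol, 100uM IBMX, 25uM Ro-20-1724) added; 0.5hr RT; d2-cAMP and anti-cAMP-cryptate added; 1hr RT; 665/615 nm read.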

The target is the same in assay [19]. The experiment in a line: Adrenergic beta2 receptor (ADRB2) small molecule agonists, cell-based qHTS assay (AID 1963593).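 Also: CHO cells stably overexpressing human ADRB2.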 Put shortly:
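CHO cells stably over-expressing ADRB2 were plated overnight at 37C, then dosed with compounds plus a stimulation mix containing 100uM IBMX and 25uM Ro-20-1724 for 0.5hr at room temperature. cAMP was measured by HTRF competition, 1hr.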

In assay [20] the target is 5-hydroxytryptamine receptor 2A (Homo sapiens) (UniProt P28223). The experiment in a line: 5-hydroxytryptamine receptor 2A (HTR2A) small molecule agonists, cell-based qHTS assay (AID 1963587). Also: nearly all actives have a fitted effect of over 30% in size. Also: potency is read from the fitted curve at half-maximal effect. Put shortly:
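CHO cells stably expressing human HTR2A, plated 18 h, loaded with calcium dye 1 h at 37 C. Agonist mode: compounds added and intracellular calcium fluorescence recorded kinetically for 2 min at 1 sec intervals.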

Inconclusive results are not listed. Calls of active or inactive are those of the source. Unless noted, calls follow the shape of the full dose curve.

Beta-2 adrenergic receptor (Homo sapiens), sequence (P07550 whole entry, looked up): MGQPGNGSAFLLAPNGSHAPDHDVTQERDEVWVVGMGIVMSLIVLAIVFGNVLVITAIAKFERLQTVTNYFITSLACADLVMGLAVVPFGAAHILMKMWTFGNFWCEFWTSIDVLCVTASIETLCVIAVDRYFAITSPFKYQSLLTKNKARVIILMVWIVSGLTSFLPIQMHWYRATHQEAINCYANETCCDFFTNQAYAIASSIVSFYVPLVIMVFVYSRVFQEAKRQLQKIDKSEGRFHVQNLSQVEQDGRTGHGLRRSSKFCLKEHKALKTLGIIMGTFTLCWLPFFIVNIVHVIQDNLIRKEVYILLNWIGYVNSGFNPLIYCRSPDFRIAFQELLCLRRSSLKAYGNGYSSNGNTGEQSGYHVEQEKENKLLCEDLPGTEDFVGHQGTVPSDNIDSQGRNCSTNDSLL
Gonadotropin-releasing hormone receptor (Homo sapiens), sequence (P30968 whole entry, looked up): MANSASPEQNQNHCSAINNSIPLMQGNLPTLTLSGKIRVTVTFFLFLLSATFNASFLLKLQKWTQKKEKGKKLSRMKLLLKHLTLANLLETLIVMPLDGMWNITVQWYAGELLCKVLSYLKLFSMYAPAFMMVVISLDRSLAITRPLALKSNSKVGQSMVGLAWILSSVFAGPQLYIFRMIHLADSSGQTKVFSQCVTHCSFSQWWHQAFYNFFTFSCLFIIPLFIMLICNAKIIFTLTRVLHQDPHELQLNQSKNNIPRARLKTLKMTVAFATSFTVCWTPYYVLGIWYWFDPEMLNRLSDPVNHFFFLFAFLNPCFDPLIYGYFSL
D(2) dopamine receptor (Homo sapiens), sequence (P14416 whole entry, looked up): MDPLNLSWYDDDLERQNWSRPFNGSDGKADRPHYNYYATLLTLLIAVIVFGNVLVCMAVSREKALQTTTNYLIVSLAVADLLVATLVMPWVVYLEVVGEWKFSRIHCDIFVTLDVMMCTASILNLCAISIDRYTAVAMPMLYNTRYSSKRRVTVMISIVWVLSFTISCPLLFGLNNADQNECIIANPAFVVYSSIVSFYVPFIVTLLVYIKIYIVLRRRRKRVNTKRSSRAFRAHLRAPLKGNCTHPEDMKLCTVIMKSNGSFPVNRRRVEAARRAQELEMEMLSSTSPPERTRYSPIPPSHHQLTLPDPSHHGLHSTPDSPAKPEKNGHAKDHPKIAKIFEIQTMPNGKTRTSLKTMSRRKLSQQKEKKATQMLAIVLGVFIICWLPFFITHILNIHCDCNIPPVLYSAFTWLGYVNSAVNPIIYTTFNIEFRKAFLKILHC
5-hydroxytryptamine receptor 2A (Homo sapiens), sequence (P28223 whole entry, looked up): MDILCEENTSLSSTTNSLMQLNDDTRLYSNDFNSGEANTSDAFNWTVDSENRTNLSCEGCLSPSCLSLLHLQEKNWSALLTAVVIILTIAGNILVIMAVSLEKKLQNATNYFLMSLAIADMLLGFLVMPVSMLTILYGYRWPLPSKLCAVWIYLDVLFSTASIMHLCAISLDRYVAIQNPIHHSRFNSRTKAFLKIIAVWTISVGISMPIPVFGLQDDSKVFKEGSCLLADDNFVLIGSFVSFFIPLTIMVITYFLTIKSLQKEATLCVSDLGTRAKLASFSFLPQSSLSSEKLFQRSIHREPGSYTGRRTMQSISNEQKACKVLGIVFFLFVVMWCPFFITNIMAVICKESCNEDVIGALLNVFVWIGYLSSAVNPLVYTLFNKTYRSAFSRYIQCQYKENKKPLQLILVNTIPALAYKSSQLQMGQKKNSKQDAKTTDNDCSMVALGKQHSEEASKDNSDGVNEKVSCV
KiSS-1 receptor (Homo sapiens), sequence (Q969F8 whole entry, looked up): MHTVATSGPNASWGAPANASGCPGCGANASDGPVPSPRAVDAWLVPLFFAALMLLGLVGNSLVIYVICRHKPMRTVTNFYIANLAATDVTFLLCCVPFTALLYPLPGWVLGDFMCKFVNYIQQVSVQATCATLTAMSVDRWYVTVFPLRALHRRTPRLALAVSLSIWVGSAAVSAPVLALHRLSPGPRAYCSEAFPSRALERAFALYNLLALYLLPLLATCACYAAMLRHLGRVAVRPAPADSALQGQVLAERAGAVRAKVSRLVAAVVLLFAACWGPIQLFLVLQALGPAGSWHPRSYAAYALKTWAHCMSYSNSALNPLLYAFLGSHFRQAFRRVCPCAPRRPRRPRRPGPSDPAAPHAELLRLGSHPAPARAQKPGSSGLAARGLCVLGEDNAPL
Muscarinic acetylcholine receptor M1 (Homo sapiens), sequence (P11229 whole entry, looked up): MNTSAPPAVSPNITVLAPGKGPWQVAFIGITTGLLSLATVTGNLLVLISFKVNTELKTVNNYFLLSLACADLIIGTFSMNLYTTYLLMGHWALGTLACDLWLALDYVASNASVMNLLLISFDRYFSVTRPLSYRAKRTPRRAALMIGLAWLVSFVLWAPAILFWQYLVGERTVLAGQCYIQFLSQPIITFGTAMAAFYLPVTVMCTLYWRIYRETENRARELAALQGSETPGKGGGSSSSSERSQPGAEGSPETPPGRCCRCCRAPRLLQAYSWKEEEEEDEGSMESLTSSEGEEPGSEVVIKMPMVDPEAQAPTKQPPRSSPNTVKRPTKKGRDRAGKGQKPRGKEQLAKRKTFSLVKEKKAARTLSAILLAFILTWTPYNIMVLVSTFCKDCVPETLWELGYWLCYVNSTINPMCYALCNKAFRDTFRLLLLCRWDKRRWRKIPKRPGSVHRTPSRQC

As for `CCCCC(=O)O[C@]1(C(=O)CO)[C@H](C)C[C@H]2[C@@H]3CCC4=CC(=O)C=C[C@]4(C)[C@@]3(F)[C@@H](O)C[C@@]21C`, the Potency entry in assay [1], in assay [2], in assay [3], in [6], in [7] and in assay [8] was “inactive” throughout. Moreover, the Potency entry in assay [9], in [10], in assay [11], in assay [12], in assay [13] and in [14] was “inactive” each time. Further, the Potency result in [15], in assay [16] and in assay [17] was “inactive” throughout. The outcome in [4] and in assay [5] was inactive.
For the compound `O=C1c2ccccc2C(=O)C1c1ccc(Br)cc1`, the Potency result in assay [1], in assay [2], in assay [3], in [6], in assay [7] and in assay [8] was “inactive” in each case. Also, the Potency entry in assay [9], in [10], in assay [11], in [12], in assay [13] and in assay [18] was “inactive” throughout. Besides, the Potency result in assay [19], in assay [16] and in [17] was “inactive” in each case. In addition, the result in assay [4] and in assay [5] was inactive.
Regarding `CN(C)CCc1c[nH]c2ccc(CS(=O)(=O)N3CCCC3)cc12`, the Potency result in [1], in [2], in assay [3], in assay [6], in assay [7] and in assay [8] was “inactive” each time. The Potency entry in assay [9], in [10], in [11], in assay [12], in [13] and in assay [14] was “inactive” throughout. Besides, the Potency result in [15], in assay [18], in assay [19], in assay [16] and in [17] was “inactive” throughout. Moreover, the outcome in assay [4] and in assay [5] was inactive. Moreover, the Potency in assay [20] is 10.7 µM (active).
For `CC(=O)c1c(C)cc(C(C)(C)C)cc1C`, the Potency entry in assay [1], in assay [2], in assay [3], in assay [6], in assay [7] and in assay [8] was “inactive” each time. Moreover, the Potency entry in assay [9], in assay [10], in assay [11], in [12], in [13] and in assay [14] was “inactive” each time. Moreover, the Potency entry in assay [18], in assay [16] and in [17] was “inactive” each time. For the same compound, the result in [4] and in assay [5] was inactive.
As to `COCCc1ccccn1`, the Potency result in [1], in assay [2], in assay [3], in assay [6], in [7] and in assay [8] was “inactive” in each case. The Potency result in [9], in assay [10], in assay [11], in assay [20], in assay [12] and in [13] was “inactive” in each case. For the same compound, the Potency entry in assay [14], in [15], in [18], in [19], in [16] and in assay [17] was “inactive” in each case. Moreover, the outcome in [4] and in assay [5] was inactive.
With `CCC(CC)C(=O)O`, the Potency result in assay [1], in assay [2], in assay [3], in assay [6], in assay [7] and in [8] was “inactive” in each case. The Potency entry in assay [9], in [10], in assay [11], in assay [20], in [12] and in assay [13] was “inactive” throughout. In addition, the Potency entry in assay [14], in [15] and in assay [18] was “inactive” in each case. Moreover, the outcome in assay [4] and in [5] was inactive.
Regarding `ONc1ccccc1`, the Potency result in [1], in [3], in assay [6], in [7], in [8] and in [9] was “inactive” each time. Besides, the Potency result in assay [10], in assay [11], in assay [12], in [14], in assay [15] and in assay [18] was “inactive” in each case. The Potency result in [16] and in assay [17] was “inactive” throughout. The Potency in assay [2] is 60.5 µM (active). Also, the outcome in assay [4] and in assay [5] was inactive.

For the origin of these results see PubChem BioAssay (Tox21).
